# TDP1 cell noCPT – qHTS for Inhibitors of human tyrosyl-DNA phosphodiesterase 1 (TDP1): qHTS in cells in absence of CPT; 15% of 420,000 active; DT40 Tdp1-/- hTDP1 cells, no CPT, ATP luminescence, 48 h; Potency, µM (titrated, usually from 46.2 µM), for the others: top-dose activity change, negative = growth inhibition, hits mostly inhibitors; note: potency is the fitted concentration of half-maximal effect; nearly all actives have a fitted effect of over 55% in size
#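 Chicken DT40 Tdp1-/- cells complemented with human TDP1, screened without camptothecin (DMSO vehicle only), 400 cells/well. Compounds pin-transferred, cells incubated at 37 °C for at least 48 hr. Growth read as ATP-dependent luminescence (CellTiter-Glo, 30 min at RT).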
# DT40 TDP1 CPT – DT40-hTDP1 cell growth loss with CPT | AID 686979 | Potency, µM (series often up to 46.2 µM), inactives show top-dose activity change, negative = growth inhibition, hits mostly inhibitors | 12% of 420,000 active | chicken DT40 Tdp1-/-;hTDP1 cells + 20 nM CPT, ATP luminescence, 48 h; note: potency is the fitted concentration of half-maximal effect; nearly all actives have a fitted effect of over 55% in size
#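 Chicken DT40 Tdp1-/- cells complemented with human TDP1, 400 cells/well, exposed to compounds plus 20 nM camptothecin for at least 48 h at 37 C; viability read as ATP content by CellTiter-Glo luminescence.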
# TDP1 inh – TDP1 (human) enzyme inhibition. Q9NUW8. recombinant TDP1, AlphaScreen DNA substrate cleavage. Potency, µM (titrated, usually from 130 µM), without a hit: top-dose activity change, negative = inhibition, actives largely listed as inhibitors. 0.28% of 350,000 active. AID 485290; note: potency is the fitted concentration of half-maximal effect; nearly all actives have a fitted effect of over 40% in size
# Target sequence (Q9NUW8 whole entry, looked up): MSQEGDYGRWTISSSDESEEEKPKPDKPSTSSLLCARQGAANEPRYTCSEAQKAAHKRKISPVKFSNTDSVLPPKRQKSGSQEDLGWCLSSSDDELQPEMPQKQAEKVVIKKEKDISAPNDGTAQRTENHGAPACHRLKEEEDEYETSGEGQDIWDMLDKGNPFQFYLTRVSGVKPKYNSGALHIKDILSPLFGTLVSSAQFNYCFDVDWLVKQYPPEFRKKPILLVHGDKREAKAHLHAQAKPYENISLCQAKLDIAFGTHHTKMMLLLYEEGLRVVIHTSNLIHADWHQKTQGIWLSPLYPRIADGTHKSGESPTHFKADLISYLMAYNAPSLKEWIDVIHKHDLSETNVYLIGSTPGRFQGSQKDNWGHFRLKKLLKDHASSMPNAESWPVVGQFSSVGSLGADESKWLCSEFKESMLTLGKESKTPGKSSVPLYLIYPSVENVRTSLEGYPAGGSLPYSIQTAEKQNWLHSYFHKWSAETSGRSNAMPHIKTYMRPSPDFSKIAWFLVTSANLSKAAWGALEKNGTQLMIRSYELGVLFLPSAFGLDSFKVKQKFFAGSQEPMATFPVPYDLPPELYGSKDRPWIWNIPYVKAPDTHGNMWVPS
#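 Recombinant human Tdp1 (E. coli-expressed, 1 nM final) preincubated with compounds 15 min at room temperature, then 5'-biotin/3'-phosphotyrosine-FITC DNA substrate (15 nM final) added for 5 min. AlphaScreen beads (10 ug/ml final) added 10 min; cleavage lowers signal.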
# ELG1 DNA repair – blocks ELG1-dependent DNA repair in HEK293T cells; AID 504467; HEK293T ELG1-luciferase reporter, luminescence, 16 h; DNA damage induced by 5-fluorouridine; 2.3% of 330,000 active; Potency, µM (titrated, usually from 46.1 µM), without a hit: at the top dose activity change, negative = inhibition, hits mostly inhibitors; note: potency is the fitted concentration of half-maximal effect; nearly all actives have a fitted effect of over 55% in size
#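 Step one: seed 2,000 cells per well. Step two: pin-transfer compound or DMSO alongside 5-fluorouridine. Step three: incubate 16 hr, 37 °C, 5% CO2. Step four: add ONE-Glo, wait 30 min, read luminescence.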
# IL1B secr inh – blocks inflammasome-driven IL-1 beta release | THP-1 LPS/ATP IL-1B secretion, AlphaLISA, 16 h; active compounds read low | activity change, % at 57.5 µM | 4.7% of 360,000 active | AID 743279; in the data active = activity change below about -50%; inconclusive = mostly about -30% to -49%
#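 Secreted IL-1B measured by AlphaLISA bead assay after 16 h compound exposure of THP-1 cells; compounds (final up to 57.5 uM) added 1 h before LPS (250 ng/mL) and ATP (1.25 mM) stimulation; lower signal means less secretion.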
# Giardia kill – kills Giardia lamblia. Giardia lamblia trophozoite viability. 0.15% of 340,000 active. activity change, % at 7.66 µM, hits read low. AID 540267; in the data active = activity change below about -80%; inconclusive = between about -30% and that limit;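 note: parasites exposed to compound for two days anaerobically before the ATP read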
#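 Killing of trophozoites was scored by loss of ATP luminescence after a 48 hrs anaerobic exposure to compounds at 37 deg C, using 100 cells per well.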
# * hit, by the source's call; u = inconclusive; x = not tested or not shown; ! = a repeat was not active; [ ] = remark or other dose. This is a sample that favours compounds with a hit; in the whole collection about 19% have one here. Unless noted, calls come from the whole dose curve; as a rule, active = well fitted curve in the direction sought with a large enough effect; inconclusive = small, poorly fitted or top-dose-only effect, or another doubt; inactive = no such curve, though single readings can be large; an effect the other way counts as inactive or inconclusive. % is set by controls: 0 for no effect and ±100 for the full control effect.
SMILES,TDP1 cell noCPT,DT40 TDP1 CPT,TDP1 inh,ELG1 DNA repair,IL1B secr inh,Giardia kill
NC(Cc1ccc(C(F)(F)F)cc1)c1csc(Nc2ccccn2)n1 (configuration not stated),u,u,x,x,-77*,x
CCOc1ccccc1NC(=O)CCC(=O)Nc1ccccc1OCC,-6%,4%,3%,u,27,-11
O=C(CSc1nnc(C2CCCCC2)n1Cc1ccccc1)NCc1ccco1,16µM*,16µM*,1%,-17%,-20,-11
CCOC(=O)c1cnc2c(OC)cccc2c1Oc1ccccc1,-8%,0%,x,-9%,28,10
CCn1cc(CNC(=O)c2cc(-c3cc(OC)ccc3OC)nc3ccccc23)c(C)n1,23µM*,u,1%,u,5,7
CCOC(=O)C1=C(CN(C)Cc2ccccc2)NC(=O)NC1c1ccc(OC(C)C)cc1 (configuration not stated),16µM*,16µM*,7%,x,x,x
COc1ccc(C2CC(O)(c3ccccc3)Oc3cc(OC)cc(OC)c32)cc1 (configuration not stated),u,23µM*,12%,-19%,u,9
O=C(Nc1ccc2nc(-c3cccnc3)[nH]c2c1)c1ccccc1F,u,u,7%,-8%,176,-23
COc1ccc(OC)c(C2=NS(=O)(=O)N(C)C(C(=O)Nc3ccc(C(C)=O)cc3)=C2)c1,15µM*,18µM*,5%,u,u,-22
COc1cccc(-c2ccc3nnc(SCC(=O)Nc4ccc(NC(C)=O)cc4)n3n2)c1,u,u,x,-17%,21,5
COc1ccc(CCNC(=O)CCCCCNc2nc(=S)[nH]c3ccccc23)cc1OC,18µM*,u,0%,u,-9,12
Cc1c(NC(=O)C(=O)/C=C(\O)c2ccc(Cl)cc2)c(=O)n(-c2ccccc2)n1C,-8%,3%,4%,2%,-56*,-2
CC1(C2CC2)NC(=O)N(CC(=O)Nc2ccccc2F)C1=O (configuration not stated),0%,-18%,12%,4%,-5,-2
Oc1ccc(CN2CCCc3ccccc32)c2cccnc12,4.6µM*,3.7µM*,9%,21%,34,11
Cc1noc(C)c1S(=O)(=O)N(C)C[C@H]1Oc2c(NC(=O)Nc3ccccc3)cccc2C(=O)N([C@H](C)CO)C[C@@H]1C,-17%,-16%,2%,12%,-4,-7
CNc1ccc(-c2nc(-c3ccncc3)no2)cc1[N+](=O)[O-],-6%,-14%,6%,x,x,x
COc1cc(/C=C/C(=O)N2CCN(c3ccccn3)CC2)cc(OC)c1OC,23µM*,u,4%,-18%,0,-6
CCc1ccc(CC2S/C(=C(\C#N)C(C)=O)NC2=O)cc1 (configuration not stated),2.3µM*,1.6µM*,6%,0%,31,17
CCN(CC)S(=O)(=O)c1ccc(C(=O)OCCN2C(=O)c3cccc4c(N5CCOCC5)ccc(c34)C2=O)cc1,18µM*,u,-3%,u,10,-9
O=C1C=C(C#Cc2ccc(Oc3ccccc3)cc2)C[C@@H](c2ccc(F)cc2)C1,12µM*,16µM*,x,x,-80*,x
COc1ccc(N2CSC3=C(C#N)C(c4cccs4)CC(=O)N3C2)cc1 (configuration not stated),2%,-1%,-4%,27%,-5,12
Cc1cccc(N(C)S(=O)(=O)c2c(C)noc2C)c1,u,-5%,1%,-5%,14,-2
CCOC(=O)C1(CC2CC2)CCN(C(=O)c2cccnc2C)CC1,u,-21%,-6%,22%,24,3
CCSC1=NC2(CCCCC2)Nc2sc3c(c21)CCCC3,u,23µM*,7%,3%,-22,-1
CCOC(=O)N(Cc1ccccc1)Cc1ccc(C(=O)N[C@@H](Cc2ccccc2)C(=O)O)cc1,-16%,-1%,x,x,-4,9
SMILES,TDP1 cell noCPT,DT40 TDP1 CPT,TDP1 inh,ELG1 DNA repair,IL1B secr inh,Giardia kill
N=c1c2c3c(sc2ncn1Nc1ccccc1)CCC3,u,u,x,3%,u,21
CC(C)CCN(C(=O)c1cc(=O)[nH]c2ccccc12)c1c(N)n(Cc2ccccc2)c(=O)[nH]c1=O,-6%,7%,1%,0%,3,12
COc1ccccc1CNS(=O)(=O)c1ccc(N2CCCC2)cc1Br,u,16µM*,1%[56.1 µM],u,-5,4
C/C(=N\NC(=O)c1ccncc1)C12CC3CC(CC(C3)C1)C2,u,-17%,5%,-15%,2,16
CC(=O)N1CCN2C(=O)C1CCCC(=O)c1cc(C)ccc12 (configuration not stated),2%,-5%,2%,16%,11,-11
CCN(CC)c1ccc(N=C2C(=O)Nc3ccccc32)cc1,5.8µM*,6.5µM*,x,16µM*,-89*,-18
COc1cccc(C2(CC(=O)N3CCCCC3CO)CC(=O)N(C)C2=O)c1 (configuration not stated),-8%,9%[9.04 µM],x,x,x,x
CCOC(=O)CN(C)Cc1cn[nH]c1-c1ccc2cc(OC)ccc2c1,13µM*,16µM*,4%,3%,-64*,22
O=C(CCn1cnc2ccccc2c1=O)Nc1cccc(Cl)c1Cl,-3%,10%,0%,-7%,u,-2
CC1CCc2onc(C(=O)N3CCN(c4ccccc4)CC3)c2C1 (configuration not stated),-30%,-30%,2%,x,x,x
Cc1nc(C)c(-c2ccc(SCC(=O)Nc3ccc(F)c(F)c3)nn2)s1,9.2µM*,13µM*,0%,x,x,x
CCCOc1ncnc2c1sc1nc3c(cc12)COC(C)(C)C3,u,u,3%,u,-15,7
Cc1cc(NC(=O)Nc2ccc(N(C)C)cc2)c2cc(F)cc(F)c2n1,u,u,24%,x,x,x
CCc1ccc2c(c1)NC(=O)C2(C)Cc1ccc(C(F)(F)F)o1 (configuration not stated),u,23µM*,x,x,4,x

# High-throughput results deposited in PubChem by National Center for Advancing Translational Sciences (NCATS).
